Assay outcomes from PubChem.
The list is not random: actives were taken first. Their share in the collection is about 6%.
D1 antag: Antagonist of Human D 1 Dopamine Receptor: qHTS; AID 504652, 2011; HEK293 TREx D1 cells, calcium flux, dopamine EC80; active compounds read low; 360,000 compounds, 3.2% hits; activity change, negative = inhibition, % at 10 µM; D(1A) dopamine receptor (Homo sapiens), P21728; in the data active = activity change below about -30%
Target sequence (P21728 whole entry, looked up): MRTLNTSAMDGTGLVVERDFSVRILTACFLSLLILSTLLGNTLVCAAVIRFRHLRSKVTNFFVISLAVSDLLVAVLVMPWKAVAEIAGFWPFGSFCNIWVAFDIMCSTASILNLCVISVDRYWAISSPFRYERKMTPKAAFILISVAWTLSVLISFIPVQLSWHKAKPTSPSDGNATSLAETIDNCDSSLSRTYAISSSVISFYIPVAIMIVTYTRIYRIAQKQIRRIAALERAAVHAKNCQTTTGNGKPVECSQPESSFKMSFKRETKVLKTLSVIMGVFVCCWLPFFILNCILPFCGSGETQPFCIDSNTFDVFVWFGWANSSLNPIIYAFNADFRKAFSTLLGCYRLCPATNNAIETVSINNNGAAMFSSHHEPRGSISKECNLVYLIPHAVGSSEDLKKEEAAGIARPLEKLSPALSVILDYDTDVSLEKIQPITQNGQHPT
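Tetracycline-induced HEK293 T-REx cells with force-coupled D1 receptor were loaded with a no-wash calcium dye. Compound was added after a 10 s baseline and read kinetically for 180 s; EC80 dopamine was then added and calcium flux followed another 180 s.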
DRD3 agonist: qHTS of D3 Dopamine Receptor Agonist: qHTS; D3R DiscoveRx beta-arrestin cells, luminescence, 90 min; 410,000 compounds, 0.58% hits; max activation, %; in the data active = max activation above about 30%
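Agonist-mode cell screen: cells plated at 1500/well and incubated overnight at 37 °C, then exposed to library compounds for 90 min at 37 °C. Detection reagent was added for 30–60 min at room temperature, and luminescence was read.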
D3 antag: qHTS of D3 Dopamine Receptor Antagonist: qHTS; D(3) dopamine receptor (Homo sapiens), P35462; D3R cells, DiscoveRx beta-arrestin luminescence, antagonist mode; active compounds read low; max response, negative = inhibition, %; 360,000 compounds, 2.5% hits; AID 652054, 2013; in the data active = max response below about -50%; inconclusive = no clear call, values can overlap the other calls
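Cells plated overnight at 1500 cells/well, then exposed to library compounds with dopamine controls for 90 minutes at 37 degrees C. DiscoveRx reagent added for 30–60 minutes at room temperature; luminescence read, quantitative HTS format.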
BCR signal inh: qHTS Assay to Find Inhibitors of Chronic Active B-Cell Receptor Signaling. ABC-DLBCL IkBa-CBG/CBR reporter, luminescence ratio, 4 h. Potency, µM (top dose mostly 46.1 µM), usual class: inhibitors. 340,000 compounds, 0.05% hits. AID 493014, 2011; active = well fitted inhibition curve with a large enough effect in the signal ratio, with a control signal flat, not every such curve was filed as active; inconclusive = small, poorly fitted or top-dose-only effect, or effect the other way, or a change in a side signal; the % refers to the signal ratio
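Doxycycline induced both beetle luciferases in TMD8 lymphoma cells; IKK-driven degradation limits the IkappaBalpha-fused green signal, while red luminescence normalises for cell number and nonspecific effects. Compounds tested up to 46 uM, 4 hrs.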
D1 potentiator: Potentiators of Human D1 Dopamine Receptor: qHTS; D(1A) dopamine receptor (Homo sapiens), P21728; HEK293 TREx D1 cells, calcium flux, dopamine EC20 potentiation; potentiation, % at 10 µM; 360,000 compounds, 0.036% hits; in the data active = potentiation above about 30%
D1 ag: Allosteric Agonists of the Human D1 Dopamine Receptor: qHTS; HEK293 T-REx D1 cells, calcium flux, agonist mode; activation, % at 2 µM; 360,000 compounds, 1% hits; in the data active = activation above about 30%
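Inducible HEK293 T-REx D1 cells, force-coupled to calcium signalling, were plated at 4000 cells/well with tetracycline and held overnight at 30 C. After no-wash calcium dye loading, compound-evoked calcium rise over 180 s flagged agonists.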
Large screens that a line does not name were inactive.

O=C(c1ccc(N2C(=O)c3ccccc3C2=O)cc1)N1CCCCC1	BCR signal inh inconclusive
COCCNc1nc(Oc2cccc3ccccc23)c2sccc2n1	DRD3 agonist 54 (no result: D1 antag, BCR signal inh, D1 potentiator, D1 ag)
O=C(CNc1ccc2ccccc2c1)N/N=C/c1ccc([N+](=O)[O-])o1	none
COc1ccc(N2CCN(CCCNC(=O)Cn3c(=O)c4cccn4c4ccccc43)CC2)cc1	D3 antag -60
COc1ccc(CNC(=O)C(=O)NCC(c2ccco2)S(=O)(=O)c2ccc(Cl)cc2)cc1 (configuration not stated)	BCR signal inh inconclusive (no result: D1 antag, D3 antag)
CC(OC(=O)c1ccc2ccccc2c1)C(=O)N(C)Cc1ccccc1 (configuration not stated)	none
O=[N+]([O-])c1ccccc1N/N=C/c1c[nH]c2ccccc12	D1 antag -70.8, D3 antag -51.6
Cc1ccc(N=Nc2[nH]c3ccccc3c2O)cc1	D1 ag 51.6
COc1ccccc1NC(=O)Cc1ccc(-c2ccccc2)cc1	D1 antag -39.3
CC(Oc1ccc(F)cc1)c1ccnc2nc(/N=C/N(C)C)nn12 (configuration not stated)	none
Cc1ccc(OC(C)C(=O)Nc2ccc(S(=O)(=O)N3CCOCC3)cc2)cc1 (configuration not stated)	D1 ag 39
CN(CCCNC(=O)c1ccc(/C=N/O)nc1)CCCN(C)Cc1ccccc1	none
C[C@H](NC(=O)[C@@H]1CCCN1C(=O)OC(C)(C)C)c1ccccc1	none (no result: D1 antag, BCR signal inh, D1 potentiator, D1 ag)
C=CCn1c(NCc2c[nH]c3ccccc23)nc2ccccc21	D1 antag -58.6, D3 antag inconclusive, BCR signal inh inconclusive
N#Cc1ccc(COC(=O)C2CC(=O)N(CCc3ccccc3)C2)cc1 (configuration not stated)	none
CCCCCCn1c(SCC(=O)OC)nc2c1c(=O)[nH]c(=O)n2C	D1 potentiator 36.8
CCN1CCN(CCCOc2ccc(-c3ccccc3)cc2)CC1	D1 antag -34.3, D3 antag inconclusive, D1 ag 49.7
CCC1CCCCN1S(=O)(=O)c1ccc(NC(=O)c2ccncc2)cc1 (configuration not stated)	D1 antag -33.9, BCR signal inh inconclusive
Cc1ccc(-c2csc(=Nc3ccc(F)cc3)n2Cc2ccc3c(c2)OCO3)cc1C	none (no result: D3 antag, BCR signal inh)
O=C(Nc1nnc(-c2ccco2)o1)c1ccc(Cl)s1	BCR signal inh inconclusive
CN(C)c1ccc(C(CNC(=O)c2ccc(C(C)(C)C)cc2)N2CCCC2)cc1 (configuration not stated)	D1 ag 38 (no result: D3 antag, BCR signal inh)
Cc1ccc(Cl)cc1N1CCN(CC(O)COC(C)C)CC1 (configuration not stated)	D3 antag -79, BCR signal inh inconclusive
Cc1cc(F)ccc1NC(=O)Cn1cc(S(=O)(=O)NC(C)C)c(S(=O)(=O)NC(C)C)c1	none (no result: D3 antag, BCR signal inh)
O=C(NCCCc1ccccc1)c1ccccc1	D1 antag -41.1, BCR signal inh inconclusive
Cc1ccc(N/C(N)=N/c2nc(C)cc(N3CCCCC3)n2)c(C)c1	D1 antag -99
COc1ccc(/C=C/C(=O)N2CCCc3ccccc32)c(OC)c1	BCR signal inh inconclusive
CN(C)c1ccc(C(CNS(=O)(=O)c2ccc(F)cc2)N2CCCC2)cc1 (configuration not stated)	D1 ag 59 (no result: D3 antag, BCR signal inh)
COc1ccccc1C(=O)NCCC(=O)NCCC12CC3CC(CC(C3)C1)C2	D1 antag -31
CO/N=C(\C(=O)N[C@@H]1C(=O)N2C(C(=O)O)=C(CSc3nc(C)c(CC(=O)O)s3)CS[C@H]12)c1csc(N)n1	none (no result: D1 antag, D3 antag, BCR signal inh, D1 potentiator, D1 ag)
O=C(C1=C[C@H](C2CC2)C[C@H](OCCCCO)O1)N1CCN(Cc2ccc3c(c2)OCO3)CC1	none
COc1ccc(-c2noc(=O)n2Cc2cc(C)ccc2C)cc1	none
O=[N+]([O-])c1ccc(N/N=C/c2c[nH]c3ccccc23)cc1	D1 ag 81.0
Cc1ccc(NC(=O)C(=O)NCc2ccco2)cc1	D1 antag -31 (no result: D3 antag, BCR signal inh)
